“And” between values parts separate entries of the source, which are not always exact repeats. Equal values may be shown once. Inconclusive results are not listed. A call without a number means that no potency is given here. Where a structure was tested more than once in an assay, its records may differ in their call. The source made the active and inactive calls. Unless noted, calls follow the shape of the dose curve; as a rule, active = well fitted curve in the direction sought with a large enough effect in the repeat runs; inconclusive = weak or mixed curves; inactive = no such curve, though single readings can be large; an effect the other way counts as inactive or inconclusive.
Key:
[1] = molecular target: Retinoic acid receptor RXR-alpha (Homo sapiens) (UniProt P19793); experiment: qHTS assay to identify small molecule agonists of the RXR signaling pathway (AID 1159527; calls by dose curve; also: nearly all actives have a fitted effect of over 35% in size; also: potency is read from the fitted curve at half-maximal effect)
Sequence of Retinoic acid receptor RXR-alpha (Homo sapiens) (P19793 whole entry, looked up): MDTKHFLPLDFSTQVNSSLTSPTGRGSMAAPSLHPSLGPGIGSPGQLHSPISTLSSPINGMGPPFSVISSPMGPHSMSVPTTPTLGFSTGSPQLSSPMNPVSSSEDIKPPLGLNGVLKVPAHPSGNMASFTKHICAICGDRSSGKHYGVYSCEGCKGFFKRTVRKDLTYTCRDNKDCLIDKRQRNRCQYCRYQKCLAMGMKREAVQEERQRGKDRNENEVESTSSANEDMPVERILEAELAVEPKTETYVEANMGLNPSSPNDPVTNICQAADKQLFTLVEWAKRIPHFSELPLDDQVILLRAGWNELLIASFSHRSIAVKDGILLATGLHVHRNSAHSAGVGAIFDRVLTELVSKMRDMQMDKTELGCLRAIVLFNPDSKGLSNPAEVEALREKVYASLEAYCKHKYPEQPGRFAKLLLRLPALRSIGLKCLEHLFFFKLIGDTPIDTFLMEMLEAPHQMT
Outline: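 Fluorescence ratio readout (460 vs 530 nm) from GeneBLAzer RXR-alpha HEK 293T cells after 16 hr compound treatment; cells seeded 5 hr beforehand in low-serum, charcoal-stripped medium.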

[2] = qHTS assay to identify small molecule agonists of the RXR signaling pathway - cell viability counter screen (AID 1159529); also: nearly all actives have a fitted effect of over 50% in size; also: potency is read from the fitted curve at half-maximal effect
Outline: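 Viability read-out for the RXR-alpha agonist qHTS: luminescent CellTiter-Glo signal after 30 min at RT. HEK 293T bla reporter cells, 2% charcoal-stripped FBS, 16 hr compound incubation; tetraoctyl ammonium bromide as cytotoxic control.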

[3] = qHTS assay to identify small molecule antagonists of the retinoid acid receptor (RAR) signaling pathway - cell viability counter screen (AID 1159551); also: nearly all actives have a fitted effect of over 35% in size
Outline: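 Retinol-stimulated (1 uM final) C3RL4 cells, compound 6 h, 37 C; readout CellTiter-Glo luminescence (ATP) after 30 min RT incubation.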

[4] = qHTS assay to identify small molecule antagonists of the estrogen related receptor (ERR) signaling pathway from Tox21 library - cell viability counter screen (AID 1224834); also: nearly all actives have a fitted effect of over 30% in size; also: potency is read from the fitted curve at half-maximal effect
Outline: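 After 17.5 h of compound exposure at 37 C, ERR cells are incubated with CellTiter-Fluor for 30 min and fluorescence intensity serves as the viability measure.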

[5] = molecular target: Luciferin 4-monooxygenase (Photinus pyralis) (UniProt P08659); experiment: qHTS assay to identify small molecule inhibitors of firefly luciferase (AID 1224835); also: nearly all actives have a fitted effect of over 25% in size; also: potency is read from the fitted curve at half-maximal effect
Sequence of Luciferin 4-monooxygenase (Photinus pyralis) (P08659 whole entry, looked up): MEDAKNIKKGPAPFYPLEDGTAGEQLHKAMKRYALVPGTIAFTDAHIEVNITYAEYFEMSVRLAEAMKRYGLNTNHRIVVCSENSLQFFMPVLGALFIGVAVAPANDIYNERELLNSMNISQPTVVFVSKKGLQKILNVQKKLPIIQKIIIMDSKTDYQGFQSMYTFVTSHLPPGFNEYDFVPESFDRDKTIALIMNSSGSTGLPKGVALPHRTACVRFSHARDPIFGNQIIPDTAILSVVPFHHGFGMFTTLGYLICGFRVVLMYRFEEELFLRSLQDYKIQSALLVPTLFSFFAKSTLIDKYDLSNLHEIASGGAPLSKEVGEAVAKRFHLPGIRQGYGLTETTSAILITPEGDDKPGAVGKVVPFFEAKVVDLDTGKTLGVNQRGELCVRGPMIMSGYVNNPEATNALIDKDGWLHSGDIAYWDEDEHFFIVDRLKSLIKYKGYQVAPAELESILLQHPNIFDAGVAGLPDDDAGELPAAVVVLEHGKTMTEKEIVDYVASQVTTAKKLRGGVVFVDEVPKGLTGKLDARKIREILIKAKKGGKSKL
Outline: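 Inhibition of purified Photinus luciferase is measured by luminescence. Substrate levels (D-luciferin, ATP) sit at their KM values. Each compound is tested in a concentration series.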

[6] = qHTS assay to identify small molecule agonists of the constitutive androstane receptor (CAR) signaling pathway - cell viability counter screen (AID 1224836); also: series mostly up to about 92 µM; nearly all actives have a fitted effect of over 45% in size
Outline: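 Multiplexed viability check: HepG2-CYP2B6-hCAR cells, 15-point compound dosing, 0.75 uM PK11195 final, 23 h at 37 C, CellTiter-Fluor fluorescence.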

[7] = qHTS assay to identify small molecule antagonists of the constitutive androstane receptor (CAR) signaling pathway - cell viability counter screen (AID 1224837); also: series mostly up to about 92 µM; nearly all actives have a fitted effect of over 45% in size
Outline: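 Counter screen run in HepG2-CYP2B6-hCAR cells: 4 hr settle, compound titration (15 concentrations) with 50 nM CITCO, 23 hr at 37 C/5% CO2, CellTiter-Fluor fluorescence.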

[8] = molecular target: Nuclear receptor subfamily 1 group I member 3 (Homo sapiens) (UniProt Q14994); experiment: qHTS assay to identify small molecule antagonists of the constitutive androstane receptor (CAR) signaling pathway (AID 1224838);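 also: HepG2 cells stably expressing hCAR with CYP2B6 luciferase reporter stimulated by CITCO; nearly all actives have a fitted effect of over 40% in size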; also: potency is read from the fitted curve at half-maximal effect
Sequence of Nuclear receptor subfamily 1 group I member 3 (Homo sapiens) (Q14994 whole entry, looked up): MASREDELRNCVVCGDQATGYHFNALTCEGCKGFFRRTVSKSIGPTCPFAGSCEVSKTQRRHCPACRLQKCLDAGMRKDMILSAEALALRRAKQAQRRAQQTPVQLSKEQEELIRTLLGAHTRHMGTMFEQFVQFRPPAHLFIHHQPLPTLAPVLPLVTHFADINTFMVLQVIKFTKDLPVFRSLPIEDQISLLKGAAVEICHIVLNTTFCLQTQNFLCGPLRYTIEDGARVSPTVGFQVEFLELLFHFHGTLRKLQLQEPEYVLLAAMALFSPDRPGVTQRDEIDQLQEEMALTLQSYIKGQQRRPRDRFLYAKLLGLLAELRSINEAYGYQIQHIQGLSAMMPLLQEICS
Outline: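 Cell line: HepG2 double-stable for hCAR and CYP2B6-2.2kb reporter. Agonist: CITCO, 50 nM final. Compounds: 15 concentrations, 24 h, 37 C. Detection: ONE-Glo luminescence.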

[9] = molecular target: Nuclear receptor subfamily 1 group I member 3 (Homo sapiens) (UniProt Q14994); experiment: qHTS assay to identify small molecule agonists of the constitutive androstane receptor (CAR) signaling pathway (AID 1224839); also: nearly all actives have a fitted effect of over 15% in size; also: potency is read from the fitted curve at half-maximal effect;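 as to activation: HepG2 cells stably carrying human CAR and a CYP2B6 luciferase reporter; series mostly up to about 92 µM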
Outline: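 Using human hepatoma HepG2 cells engineered with hCAR and a CYP2B6-2.2kb reporter, 15-concentration compound series were incubated 24 h alongside PK11195 at 0.75 uM final, with luminescence quantified afterwards.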

[10] = qHTS assay to identify small molecule antagonists of the estrogen related receptor signaling pathway with the pleiotropic PPARgamma coactivator (PGC) from Tox21 10K library - cell viability counter screen (AID 1224840; active = well fitted cell-killing curve with a large enough effect in the repeat runs, not every such curve was filed as active; also: nearly all actives have a fitted effect of over 40% in size; also: potency is read from the fitted curve at half-maximal effect)
Outline: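 Following seeding of 2,000 PGC/ERR cells/well and 6 hours' incubation, test compounds were delivered in DMSO. The plates then sat 17.5 hours at 37 C before a fluorogenic live-cell protease reagent (CellTiter-Fluor) was read after 30 min.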

[11] = molecular target: Thyrotropin receptor (Homo sapiens) (UniProt P16473); experiment: qHTS assay to identify small molecule agonists of the thyroid stimulating hormone receptor (TSHR) signaling pathway (AID 1224843; calls by dose curve; also: nearly all actives have a fitted effect of over 45% in size)
Sequence of Thyrotropin receptor (Homo sapiens) (P16473 whole entry, looked up): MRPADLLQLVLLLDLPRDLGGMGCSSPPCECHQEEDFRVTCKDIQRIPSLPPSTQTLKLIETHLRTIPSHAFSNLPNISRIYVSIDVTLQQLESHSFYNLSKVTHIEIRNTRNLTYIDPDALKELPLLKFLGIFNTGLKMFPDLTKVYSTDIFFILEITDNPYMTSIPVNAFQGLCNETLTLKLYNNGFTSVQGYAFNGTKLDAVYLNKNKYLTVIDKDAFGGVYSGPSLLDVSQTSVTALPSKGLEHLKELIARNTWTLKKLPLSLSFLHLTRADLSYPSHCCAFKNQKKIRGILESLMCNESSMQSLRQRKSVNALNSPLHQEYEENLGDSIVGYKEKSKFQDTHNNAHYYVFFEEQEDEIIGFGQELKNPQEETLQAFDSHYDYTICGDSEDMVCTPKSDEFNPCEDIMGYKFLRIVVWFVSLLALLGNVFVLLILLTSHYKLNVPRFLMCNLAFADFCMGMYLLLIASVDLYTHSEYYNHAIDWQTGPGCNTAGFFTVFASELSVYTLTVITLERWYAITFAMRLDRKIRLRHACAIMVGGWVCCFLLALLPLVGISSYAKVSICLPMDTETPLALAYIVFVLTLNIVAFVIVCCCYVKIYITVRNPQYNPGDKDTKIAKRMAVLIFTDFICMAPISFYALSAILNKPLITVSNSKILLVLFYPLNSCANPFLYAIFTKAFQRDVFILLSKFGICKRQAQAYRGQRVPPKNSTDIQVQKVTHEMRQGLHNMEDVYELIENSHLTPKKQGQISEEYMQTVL
Outline: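 HEK293 cells stably bearing the thyrotropin receptor were plated at 800 cells/well and challenged with compound (30 min, RT). Accumulated cAMP was quantified via cAMP-d2 competing for cryptate-tagged antibody.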

[12] = qHTS assay to identify small molecule agonists of the hypoxia (HIF-1) signaling pathway - cell viability counter screen (AID 1224844; calls by dose curve; also: nearly all actives have a fitted effect of over 50% in size; also: potency is read from the fitted curve at half-maximal effect)
Outline: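 Cells (HRE-bla ME-180, 2,000 per well) sat 5 hrs at 37C, got compound for 17 hrs, were read for CCF4-AM FRET, and were finally lysed with CellTiter-Glo for a 30 min room-temperature luminescence read.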

[13] = qHTS assay to identify small molecule agonists of H2AX (AID 1224845; active = well fitted activation curve with a large enough effect in the signal ratio in the repeat runs, not every such curve was filed as active; the % refers to the signal ratio; also: potency is read from the fitted curve at half-maximal effect)
Outline: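 Phospho-H2AX Ser139 measured by HTRF (ex 320 nm; em 665 and 620 nm) after 24 hr antibody incubation. Compounds, 15 concentrations, 0.76% DMSO, were applied to CHO-K1 cells for 3hr at 37C before lysis.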

[14] = qHTS assay to identify small molecule agonists of H2AX - cell viability counter screen (AID 1224847; calls by dose curve;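 also: wild-type CHO-K1 cells; top concentration of the series differs between compounds; nearly all actives have a fitted effect of over 30% in size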)
Outline: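 After overnight plating of 1000 CHO-K1 cells per well, a 15-concentration compound series was applied for 3 hr at 37C. Luminescence from CellTiter-Glo, read following 30 min at room temperature, reflected cell viability.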

[15] = qHTS assay to identify small molecule antagonists of the estrogen related receptor signaling pathway with the pleiotropic PPARgamma coactivator (PGC) from Tox21 10K library (AID 1224841; call rule not given here; also: actives are mostly falling curves and most rising ones were filed inactive; nearly all actives have a fitted effect of over 50% in size; also: potency is read from the fitted curve at half-maximal effect)
Outline: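 qHTS antagonist format: PGC/ERR cells, 2k/well, compound in DMSO by pin transfer after 6 h attachment, 18 h treatment at 37 C, One-Glo luminescence read at 30 min.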

[16] = qHTS assay to identify small molecule agonists of the hypoxia (HIF-1) signaling pathway (AID 1224846; active = well fitted activation curve with a large enough effect in the signal ratio in the repeat runs, not every such curve was filed as active; the % refers to the signal ratio)
Outline: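 A low-serum medium (0.5% dialyzed FBS) holding 2,000 HRE-bla ME-180 cells per well is preincubated for 5 hrs, dosed with compounds by pintool, and kept a further 17 hrs at 37C, 5% CO2 before CCF4-AM FRET detection of beta-lactamase.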

[17] = qHTS assay to identify small molecule agonists of the retinoic acid receptor (RAR) signaling pathway (AID 1159553); also: potency is read from the fitted curve at half-maximal effect
Outline: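 Reporter readout comes from luciferase under RARE control in C3RL4 cells; compound exposure lasts 6 hr at 37 C in 5% CO2, and luminescence is recorded following a 30 min room-temperature incubation with reagent.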

[18] = qHTS assay to identify small molecule antagonists of the estrogen related receptor (ERR) signaling pathway - cell viability counter screen (AID 1224818); also: series mostly up to about 46 µM
Outline: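 After a 6 h pre-incubation, ERR cells were dosed by pin tool with compounds, positive/negative controls or DMSO alone. Following 17.5 h at 37 C and 30 min with CellTiter-Fluor, fluorescence was recorded.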

[19] = qHTS assay to identify small molecule antagonists of the estrogen related receptor signaling pathway with the pleiotropic PPARgamma coactivator (PGC) cell viability counter screen (AID 1224822; also: series mostly up to about 46 µM)
Outline: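 PGC/ERR cells were plated at 2,000 per well and allowed 6 h to settle before compound addition. Following 17.5 h at 37 C, CellTiter-Fluor reagent was added and fluorescence was read 30 min later.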

[20] = qHTS assay to identify small molecule antagonists of the retinoic acid receptor (RAR) signaling pathway (AID 1159552; also: nearly all actives have a fitted effect of over 50% in size)
Outline: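 Using a RARE-driven luciferase construct in C3RL4 cells, retinol at 1 uM final provided the agonist stimulus while compounds were co-applied. After 6 hours at 37 C, luminescence was recorded to flag inhibitors of retinol signaling.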

Row | SMILES | Potency [1] | Potency [2] | outcome [3] | Potency [4] | Potency [5] | Potency [6] | Potency [7] | Potency [8] | Potency [9] | Potency [10] | Potency [11] | Potency [12] | Potency [13] | Potency [14] | Potency [15] | outcome [16] | Potency [17] | outcome [18] | outcome [19] | Potency [20]
1 | CC(C)c1ccc(S(=O)(=O)O)cc1 | inactive | inactive | inactive | inactive | inactive | inactive | inactive | inactive | inactive | inactive | inactive | inactive | inactive | inactive | – | – | – | – | – | –
2 | CN(C)CCCN | inactive | inactive | inactive | inactive | inactive | inactive | – | inactive | inactive | inactive | inactive | – | inactive | inactive | inactive | inactive | – | – | – | –
3 | CC(=O)OCC(=O)[C@@]12N=C(C)O[C@@H]1C[C@H]1[C@@H]3CCC4=CC(=O)C=C[C@]4(C)[C@H]3[C@@H](O)C[C@@]12C | inactive | inactive | inactive | inactive | inactive | inactive | – | inactive | – | inactive | inactive | inactive | inactive | inactive | – | – | inactive | – | – | –
4 | CC(C)CC(=O)CC(C)C | inactive | inactive | inactive | inactive | inactive | inactive | inactive | – | – | inactive | – | inactive | inactive | inactive | inactive | inactive | – | – | – | –
5 | O=c1[nH]nnc2ccccc12 | inactive | inactive | inactive | inactive | inactive | inactive | – | inactive | inactive | inactive | inactive | inactive | inactive | inactive | inactive | – | – | – | – | –
6 | CCC(O)OCCCOC (configuration not stated) | inactive | inactive | inactive | inactive | inactive | inactive | inactive | inactive | – | inactive | inactive | inactive | inactive | inactive | inactive | – | – | – | – | –
7 | O=c1[nH]c(=O)n([C@H]2C[C@H](O)[C@@H](CO)O2)cc1Br | inactive | inactive | inactive | inactive | inactive | inactive | inactive | inactive | – | inactive | inactive | inactive | inactive | inactive | – | – | – | inactive | inactive | –
8 | O=S(=O)(O)c1ccc2ccccc2c1 | 11 µM (active) | inactive | inactive | inactive | inactive | inactive | inactive | – | – | inactive | inactive | inactive | inactive | inactive | – | – | – | – | – | –
9 | O=[N+]([O-])c1ccc(/C=C/c2ccc([N+](=O)[O-])cc2S(=O)(=O)O)c(S(=O)(=O)O)c1 | inactive | inactive | inactive | inactive | inactive | inactive | inactive | inactive | – | inactive | – | inactive | – | inactive | – | – | – | – | – | –
10 | CCCCCCCCCCCCS | inactive | inactive | inactive | inactive | inactive | inactive | – | inactive | – | inactive | inactive | inactive | inactive | inactive | – | inactive | inactive | – | – | inactive
11 | CCCSc1ccc2nc(NC(=O)OC)[nH]c2c1 | – | inactive | inactive | inactive | 3.99 µM (active) and 4.36 µM (active) | inactive | inactive | inactive | 9.44 µM (active) | inactive | – | inactive | – | inactive | – | inactive | 6.11 µM (active) and 21.1 µM (active) | – | – | inactive
12 | O=C(O)c1cc(=O)c2c(OCC(O)COc3cccc4oc(C(=O)O)cc(=O)c34)cccc2o1 | – | inactive | inactive | inactive | inactive | inactive | inactive | inactive | – | inactive | inactive | inactive | inactive | inactive | – | – | inactive | – | – | inactive
13 | CCCCC(CC)COC(=O)CCCCC(=O)OCC(CC)CCCC (configuration not stated) | – | inactive | inactive | inactive | inactive | inactive | inactive | inactive | inactive | inactive | inactive | inactive | inactive | inactive | – | – | inactive | – | – | inactive
14 | C[Si](O[Si](C)(C)C)O[Si](C)(C)C | inactive | inactive | inactive | inactive | inactive | inactive | – | inactive | inactive | inactive | inactive | inactive | inactive | inactive | – | – | – | – | – | –
15 | CCN(CC)c1ccc(C(=O)c2ccccc2C(=O)O)c(O)c1 | – | inactive | inactive | inactive | 28.4 µM (active) and 25.2 µM (active) | inactive | inactive | inactive | – | inactive | inactive | inactive | inactive | inactive | – | – | 10.9 µM (active) and 34.4 µM (active) | – | – | inactive
16 | C=C(C)C(=O)O[C@H]1C[C@@H]2CC[C@@]1(C)C2(C)C | inactive | 15.4 µM (active) and inactive | inactive | 8.58 µM (active) and inactive | 19.9 µM (active) and inactive | – | – | – | – | 13.6 µM (active) and inactive | inactive | 1.94 µM (active) and inactive | 2.24 µM (active) and inactive | inactive | 60.8 µM (active) and inactive | inactive | – | – | – | –
17 | CCCCC(CC)CO (configuration not stated) | – | inactive | inactive | inactive | inactive | inactive | inactive | inactive | – | inactive | inactive | – | inactive | inactive | – | inactive | – | – | – | –
18 | CC1=CC(=O)NS(=O)(=O)O1 | inactive | inactive | inactive | inactive | – | inactive | inactive | 48.7 µM (active) and inactive | – | inactive | inactive | inactive | inactive | inactive | – | inactive | – | – | – | –

From PubChem BioAssay (Tox21)
